A number with no mark means an inactive call. The rule behind the calls is not given here.
Experiment: viability loss in Vero 76 cells – cell-based, set 2, cytotoxicity control, dose response (AID 602240)
Conditions: Vero 76 cells viability, cytotoxicity counter-screen for VEEV; series mostly up to 50 µM; viability: at the top concentration

In order of falling “viability” value:
1. Clc1ccc2nnnc(-c3ccccc3)c2c1  127%
2. O=C(Oc1ccc2ccccc2c1Br)N1CCCCCC1  80.8%
3. O=c1nc(Nc2ccc(OCc3ccccc3)cc2)sc2ncccc12  80.5%
4. CCN1CCN(Cc2nc3ccc([N+](=O)[O-])cc3c(=O)n2-c2ccccc2F)CC1  73.1%
5. O=c1c2cc([N+](=O)[O-])ccc2nc(CN2CCN(c3ccccc3)CC2)n1-c1ccccc1F  71.8%
